Out of some 16,000 compounds screened, about 5,100 (32%) were called active. Inconclusive results (about 25%) are left out. The list shows a part of the results. Values without a mark were called inactive. Calls come from the whole dose curve; as a rule, active = well fitted curve in the direction sought with a large enough effect; inconclusive = small, poorly fitted or top-dose-only effect, or effect the other way; inactive = no such curve, though single readings can be large or run the other way.

91 compounds from PubChem BioAssay AID1851 (National Center for Advancing Translational Sciences (NCATS), 2009) can be followed below.
% is set by controls: 0 for no effect and ±100 for the full control effect.

This test deals with Cytochrome P450 3A4 (Homo sapiens) (UniProt P08684). The test can be described thus: Cytochrome panel assay with activity outcomes. The settings on record: recombinant CYP, pro-luciferin dealkylation, luminescence, p450-cyp3a4; series mostly up to 57.1 µM; activity, negative = inhibition: at the top concentration.
Cytochrome P450 3A4 (Homo sapiens), sequence (P08684 whole entry, looked up): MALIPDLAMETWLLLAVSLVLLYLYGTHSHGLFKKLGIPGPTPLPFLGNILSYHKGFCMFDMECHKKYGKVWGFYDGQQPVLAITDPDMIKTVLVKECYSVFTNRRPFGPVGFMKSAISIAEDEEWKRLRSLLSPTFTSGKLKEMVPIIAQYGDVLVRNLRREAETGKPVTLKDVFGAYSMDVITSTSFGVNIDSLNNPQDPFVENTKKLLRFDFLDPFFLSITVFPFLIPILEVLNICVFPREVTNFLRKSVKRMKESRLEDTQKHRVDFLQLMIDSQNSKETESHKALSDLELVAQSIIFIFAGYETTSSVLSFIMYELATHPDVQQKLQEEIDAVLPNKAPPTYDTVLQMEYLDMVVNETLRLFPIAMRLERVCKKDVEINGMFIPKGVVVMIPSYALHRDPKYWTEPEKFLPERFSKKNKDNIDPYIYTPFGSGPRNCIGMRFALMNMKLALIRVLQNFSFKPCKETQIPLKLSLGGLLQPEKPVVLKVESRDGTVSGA
Turning to `CCN(Cc1cc(Cl)cc(C)c1O)Cc1c(O)ccc2ccccc12`, the activity, negative = inhibition was -15.9% [at 11.4 µM].
`CCOc1cc2c(C)cc(=O)oc2cc1Cl`: the “activity, negative = inhibition” value is -19.3%.
The AC50 is the concentration at which the activity in the assay is half-maximal. Regarding `N#Cc1c(NC(=O)C2CC(c3ccccc3Cl)=NO2)sc2c1CCC2` (stereo unspecified), the half-maximal activity concentration (AC50) is 5.01 µM (active).
Consider `C[C@@H]1CC[C@@H]2C(=O)N3[C@@H](CC[C@@H](C)[C@@H]3c3ccc(-c4ccco4)cc3)C(=O)N2[C@H]1c1ccc(-c2ccco2)cc1`, for which the activity, negative = inhibition was -15.7% [at 11.4 µM].
As for `COc1ccc(CNc2ncnc3ccc(-c4ccc(N(C)C)cc4)cc23)c(OC)c1`, the concentration at half-maximal activity (AC50) is 3.98 µM (active).
Same read-out and setting: in the case of `CCCn1nc2cc(C(=O)NCc3ccc(C)cc3)ccc2c1OC` it was 14.1 µM (active).
Regarding `O=C(NCc1cn(-c2ccccc2)nc1-c1ccccc1)c1cc([N+](=O)[O-])cc([N+](=O)[O-])c1`, the concentration at half-maximal activity (AC50) is 2.51 µM (active).
The same measure, in the same setting: in the case of `C=CCSc1nnc(-c2cc3c(-c4ccccc4)nn(C)c3s2)n1C` it was 1.58 µM (active).
Take `CCC(=O)NC(=S)Nc1ccc(S(=O)(=O)NC(C)=O)cc1`: the activity, negative = inhibition is 18.1% [at 2.29 µM].
As to `CCCn1nc2cc(C(=O)NCCc3ccc(C)cc3)ccc2c1OCC`, the AC50 was 6.31 µM (active).
On to `O=C(NCCc1c[nH]c2ccccc12)[C@H]1C[C@@H]1[C@H](NP(=O)(c1ccccc1)c1ccccc1)c1ccccc1`, for which the AC50 is 1.58 µM (active).
As for `CC(C)(C)c1ccc(C(=O)N2CCC(C(=O)NCCC3=CCCCC3)CC2)cc1`, the activity, negative = inhibition was -5.78% [at 2.29 µM].
Turning to `C[C@@H](C(=O)Nc1ccc2ccccc2c1)[C@H]1C[C@]1(C)[C@H](NC(=O)OCc1ccccc1)c1ccccc1`, the AC50 was 2.51 µM (active).
In the case of `C[C@@H](C1=C(CCN(C)C)Cc2ccccc21)c1ccccn1`, the “activity, negative = inhibition” value was -14.4%.
For `Cn1c(SCC(=O)N2CCN(S(=O)(=O)c3ccccc3)CC2)nc2ccccc21`, the AC50 was 12.6 µM (active).
For the compound `O=C(CNS(=O)(=O)c1ccc(Br)s1)N1CCC(N2CCCCC2)CC1`, the “activity, negative = inhibition” value was -12.4%.
The same measure, in the same setting: then `O=C(O)C(=O)/C=C(\O)c1ccc(Br)cc1`, with -7.81% [at 11.4 µM]; and `CCOC(=O)c1c(NC(=O)c2c(C)noc2C)sc2c1CCCCC2`, with -8.22%.
As to `COc1ccc(Oc2c(C=O)c3ccccc3n2C)cc1`, the concentration at half-maximal activity (AC50) was 17.8 µM (active).
For `Oc1c(Br)cc(Br)cc1CN(Cc1cc(Br)cc(Br)c1O)C1CCCCC1`, the activity, negative = inhibition is -22.2% [at 11.4 µM].
Turning to `C[C@H]1C[C@H]2[C@H]3CCC4=CC(=O)C=C[C@@]4(C)[C@]3(F)[C@H](O)C[C@]2(C)[C@@]1(O)C(=O)COP(=O)(O)O`, the activity, negative = inhibition was 7.91% [at 11.4 µM].
As to `COc1cc(NC(=S)Nc2ccc(S(=O)(=O)N3CCOCC3)cc2)cc(OC)c1OC`, the AC50 is 15.8 µM (active).
Consider `O=C(NCc1ccco1)c1ccc2c(=O)n(-c3ccccc3)c(=S)[nH]c2c1`, for which the “activity, negative = inhibition” value is -4.58%.
As for `CCCCC(=O)Nc1cc(OCC)c(NC(=O)c2ccccc2[N+](=O)[O-])cc1OCC`, the half-maximal activity concentration (AC50) was 7.08 µM (active).
In the case of `O=S(=O)(/N=C(\Sc1ccccc1)c1ccccc1)c1ccc(Cl)cc1`, the “activity, negative = inhibition” value was -0.323%.
On the same count and under the same terms, then `CC(C)[C@H](CO)Nc1nc(Nc2ccc(C(=O)O)c(Cl)c2)c2ncn(C(C)C)c2n1`, with -24.8%.
As to `CC(C)(C)c1cc(C(=O)O)c(CN2CCCCC2)o1`, the “activity, negative = inhibition” value was -12.5%.
Same read-out and setting: then `CCC(C)(C)c1ccc(Oc2cccc(C(=O)O)c2)cc1`, with -2.44% [at 11.4 µM]; and `CC(C)OC(=O)C(CC(=O)O)N1CCOCC1` (stereo unspecified), with 0.0868%.
Take `CCCCCC1=C2CNC(CCC)(C(=O)OC)C=C2C(C)C1=O` (stereo unspecified): the concentration at half-maximal activity (AC50) was 20 µM (active).
Regarding `CO[C@@H]1COC(=O)CC=C[C@@H](C)[C@@H]2C=C[C@@H](O)[C@@H](COC(=O)C/C=C\[C@H]1C)O2`, the activity, negative = inhibition was -26.7% [at 11.4 µM].
As for `Cc1noc(C)c1-c1cncnc1NCCN1CCOCC1`, the AC50 was 6.31 µM (active).
On to `CCC(CC)C(=O)Nc1cccc(/C(C)=N\NC(=O)c2ccc(C)s2)c1`, for which the half-maximal activity concentration (AC50) was 7.94 µM (active).
Take `CCc1ccc(OCC(=O)NC(=S)Nc2ccc(F)cc2)c(Br)c1`: the activity, negative = inhibition is -0.136% [at 2.29 µM].
For the compound `CCOC(=O)c1c(NC(=O)CCC(=O)N2CCOCC2)sc2c1CC(C)(C)OC2`, the AC50 is 12.6 µM (active).
With `COCCn1c(=O)c(CCc2ccccc2)nc2cncnc21`, the AC50 was 7.94 µM (active).
Same read-out and setting: in the case of `COC(=O)[C@@]1(Cc2ccc(F)cc2)[C@H]2c3cc(C(=O)N4CCCC4)n(Cc4ccc(C)o4)c3C[C@H]2CN1C(=O)c1ccccc1` it was 3.16 µM (active).
For the compound `COc1cccc2cc(C(=O)CC3(O)C(=O)N(Cc4ccccc4)c4ccccc43)c(=O)oc12` (stereo unspecified), the AC50 was 7.08 µM (active).
`CC(=O)C=NCC(=O)O`: the activity, negative = inhibition was -0.504% [at 11.4 µM].
`c1c[nH]c(CN2CCN(Cc3ncc[nH]3)CC2)n1`: the activity, negative = inhibition was -22.2% [at 11.4 µM].
On to `O=C(NCc1ccccc1)c1sc(=S)n2c1[nH]c(=O)c1ccccc12`, for which the AC50 is 3.98 µM (active).
For `CS(=O)(=O)N1CCC2(CC1)CN(C(=O)Nc1ccccc1)C2`, the “activity, negative = inhibition” value is -13%.
For `CC(=O)NCCNc1ncnc2ccc(-c3ccc4c(c3)OCO4)cc12`, the AC50 is 5.01 µM (active).
With `Oc1ccc(C2Nc3cccc4cccc(c34)N2)c(O)c1`, the AC50 was 15.8 µM (active).
`CCCc1cc2c(n1Cc1ccc(OC)cc1)C(C)C1CN(C(=O)c3ccccc3)C(C)(C(=O)OC)C21` (stereo unspecified): the AC50 is 3.16 µM (active).
As to `Cc1noc(C)c1-c1ccc2ncnc(NCc3cccnc3)c2c1`, the AC50 is 2.51 µM (active).
On the same count and under the same terms, in the case of `CC(C)(C)c1ccc(C(=O)NCCC(=O)NCc2ccco2)cc1` it was 14.1 µM (active).
On the same count and under the same terms, in the case of `O=[N+]([O-])c1cccc2c(Br)[nH]nc12` it was 12.6 µM (active).
On to `O=S(=O)(c1ccc(Br)cc1)N1CCN(S(=O)(=O)c2ccc(Br)cc2)CC1`, for which the activity, negative = inhibition was 0.222% [at 11.4 µM].
`C/C(=C\C(=O)c1ccc(Br)cc1)NCc1ccc2c(c1)OCO2`: the AC50 was 2.51 µM (active).
On to `COc1ccc(C2C(=O)N(CCc3ccccc3)CC(=O)N2C2CCCC2)cc1` (stereo unspecified), for which the half-maximal activity concentration (AC50) is 6.31 µM (active).
Regarding `CN1CCc2c(sc3c2c(=O)n(-c2ccccc2)c2nncn32)C1`, the “activity, negative = inhibition” value was 23.3%.
On the same count and under the same terms, then `COc1ccc(N2CC(C(=O)Nc3cc(C)on3)CC2=O)cc1` (stereo unspecified), with -17.7%; and `Cc1nc(Cl)c(C#N)cc1-c1ccccc1`, with -8.93%.
Same read-out and setting: then `N#Cc1ccc(Oc2nc(C(N)=O)cc(-c3ccccc3)n2)cc1`, with -2.92%.
On to `COC(=O)[C@@]1(Cc2ccccc2)[C@H]2c3cc(C(=O)N4CCCC4)n(Cc4ccc(C)o4)c3C[C@H]2CN1C(=O)c1ccccc1`, for which the concentration at half-maximal activity (AC50) was 2 µM (active).
Consider `Cc1n[nH]c2ccccc2c1=O`, for which the activity, negative = inhibition was -6.8% [at 11.4 µM].
For `O=C(NCCCN1CCCC1=O)c1ccc(CNS(=O)(=O)c2ccc(F)cc2)cc1`, the activity, negative = inhibition was -13.5% [at 11.4 µM].
With `Cc1cc(=O)oc2cc(O)ccc12`, the activity, negative = inhibition is -8.45% [at 25.6 µM].
The same measure, in the same setting: then `CC(=O)Nc1ccccc1C(=O)C(=O)O`, with -8.44%; and `Nc1nc(N)c(N=Nc2ccc(C(=O)O)c(O)c2)c(N)n1`, with -18% [at 11.4 µM]; and `CC(=O)/C=C/c1ccc2ccccc2n1`, with -12.5%.
Turning to `CNc1nc(C)cc(C)c1S(=O)(=O)c1ccc(Cl)cc1`, the AC50 is 4.47 µM (active).
With `O=C1NCN(c2ccccc2)C12CCN(CCCC(c1ccc(F)cc1)c1ccc(F)cc1)CC2`, the activity, negative = inhibition is -9.23% [at 25.6 µM].
In the case of `Cc1c(NC(=O)C2CCN(S(=O)(=O)c3ccc(Cl)cc3)CC2)c(=O)n(-c2ccccc2)n1C`, the concentration at half-maximal activity (AC50) was 7.94 µM (active).
Consider `O=c1oc(-c2cccs2)nc2ccc(Br)cc12`, for which the “activity, negative = inhibition” value was -22.2%.
As to `O=C(O)CNC(=O)[C@@H](CS)Cc1ccccc1`, the “activity, negative = inhibition” value is 0.949%.
Same read-out and setting: then `CC(C)c1ccc(/C(C(=O)O)=C(\O)C(=O)O)cc1`, with -12.9% [at 11.4 µM].
As for `COc1ccccc1CNc1nc(-c2cccc(C#N)c2)nc2ccccc12`, the AC50 is 10 µM (active).
The same measure, in the same setting: in the case of `O=S(=O)(c1ccccc1)N1CCC[C@@]2(CCN(C(c3ccccc3)c3ccccc3)C2)C1` it was 3.16 µM (active).
As to `FC(F)(F)c1ccccc1-c1ccc2ncnc(NC3CCNCC3)c2c1`, the “activity, negative = inhibition” value was -26.8%.
`Cc1cc(C)cc(-n2nnnc2SCC(=O)Nc2nc(-c3ccc(F)cc3)cs2)c1`: the AC50 is 1.58 µM (active).
In the case of `COCCNC(=O)c1sc2nc(-c3ccccc3)cn2c1C`, the “activity, negative = inhibition” value is -8.11%.
Turning to `Cc1cn(CC[C@H](N)C(=O)O)c(=O)[nH]c1=O`, the activity, negative = inhibition is -9% [at 11.4 µM].
As for `COc1ccc(-n2c(=O)c(-c3cccs3)nc3cnc(N4CCNCC4)nc32)cc1`, the AC50 is 15.8 µM (active).
Take `C#CCSc1n[nH]c(-c2ccco2)n1`: the activity, negative = inhibition was -10.2% [at 11.4 µM].
Same read-out and setting: in the case of `OC[C@@H]1O[C@@H](O)[C@H](N=Cc2ccc3c(c2)OCO3)[C@@H](O)[C@@H]1O` it was -4.87% [at 11.4 µM].
Consider `COc1ccc(C(=O)N2CCC3(CCN(C)CC3)CC2)cc1`, for which the “activity, negative = inhibition” value was -26%.
Still for that read-out and setting: then `O=S(Cc1ccccc1)CC(O)(c1ccccc1)c1ccccc1` (stereo unspecified), with 19.2%.
Consider `O=S(=O)(c1ccccc1)N1CCC[C@@]2(CCN(c3cccc(-c4ccccc4)c3)C2)C1`, for which the concentration at half-maximal activity (AC50) is 12.6 µM (active).
The same measure, in the same setting: then `Cc1ccc(NS(=O)(=O)c2cc(C(=O)NCc3ccccn3)ccc2Cl)cc1`, with 3.98 µM (active).
As to `COC(=O)c1[nH]c2cc(OC)ccc2c1NC(=O)CCN1CCSCC1`, the activity, negative = inhibition was 1.53% [at 2.29 µM].
For `O=C1COc2ccc(OCc3ccc(F)cc3)cc21`, the “activity, negative = inhibition” value was 3%.
As for `Cc1cc(Cl)ccc1OCC(=O)Nc1nc(N)nc(N)n1`, the activity, negative = inhibition was -4.83% [at 11.4 µM].
Same read-out and setting: in the case of `Cc1ccc(S(=O)(=O)O[C@@H]2[C@H]([C@@H]3COC(C)(C)O3)O[C@H]3OC(C)(C)O[C@@H]32)cc1` it was -4.72% [at 11.4 µM].
Same read-out and setting: then `O=C1CC(c2ccc3c(c2)OCO3)CN1` (stereo unspecified), with -2.08% [at 2.29 µM]; and `COc1cccc(Nc2ncc3nc(-c4ccccc4)c(=O)n(C)c3n2)c1`, with -0.713%.
Same read-out and setting: then `C[C@@H](C[C@H](N)C(=O)O)C(=O)O`, with -6.03% [at 11.4 µM].
Consider `CC1CC2=C(NC(=S)NC2c2ccc(F)cc2)/C(=C/c2ccc(F)cc2)C1` (stereo unspecified), for which the AC50 was 5.01 µM (active).
On to `CCOC(=O)CCCN`, for which the activity, negative = inhibition was -12.7% [at 11.4 µM].
In the case of `O=C1C2Sc3[nH]c(=O)sc3C(c3ccccc3)C2C(=O)N1c1ccc(Cl)cc1` (stereo unspecified), the half-maximal activity concentration (AC50) was 12.6 µM (active).
